Screening results: PubChem, National Center for Advancing Translational Sciences (NCATS)
FLuc modulator = counter-screen for miR-21 project: firefly luciferase inhibitors or activators; P08659; purified FLuc, Km substrates, luminescence inhibition; Potency, µM (doses to about 57.5 µM), without a hit: at the highest dose activity change, negative = inhibition, actives largely listed as inhibitors; hit rate 6.9% among 360,000; AID 588342;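 note: plate controls were vehicle for no effect and reference inhibitor for full effect; nearly all actives have a fitted effect of over 55% in size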
Target sequence (P08659 whole entry, looked up): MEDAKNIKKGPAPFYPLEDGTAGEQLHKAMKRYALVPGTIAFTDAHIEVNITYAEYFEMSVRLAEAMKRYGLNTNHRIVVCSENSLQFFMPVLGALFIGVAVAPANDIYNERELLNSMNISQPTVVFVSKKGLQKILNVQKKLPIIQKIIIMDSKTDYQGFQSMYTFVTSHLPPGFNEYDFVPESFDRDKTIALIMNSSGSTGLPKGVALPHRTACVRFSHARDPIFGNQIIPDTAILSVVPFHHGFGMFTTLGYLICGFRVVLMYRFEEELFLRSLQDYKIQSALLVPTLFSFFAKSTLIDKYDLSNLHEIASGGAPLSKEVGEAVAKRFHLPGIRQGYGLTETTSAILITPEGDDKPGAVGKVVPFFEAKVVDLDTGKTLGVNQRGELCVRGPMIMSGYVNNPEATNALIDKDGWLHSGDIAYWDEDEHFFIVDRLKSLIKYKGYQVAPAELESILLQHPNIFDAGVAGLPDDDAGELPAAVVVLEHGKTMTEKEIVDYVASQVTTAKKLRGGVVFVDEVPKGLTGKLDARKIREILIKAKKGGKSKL
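Purified P. pyralis luciferase (10nM final) with 10uM D-luciferin and 10uM ATP (Km levels) in 50mM Tris acetate pH 7.5, 10mM Mg acetate, 0.01% Tween-20, 0.05% BSA; qHTS 6-point titration, ~60 µM downward; luminescence read.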
NPC1 promoter act = NPC1 promoter activation. hit rate 2.4% among 320,000. Huh7 NPC1 promoter luciferase reporter, 24 h. AID 485313. Potency, µM (titrated, usually from 9.22 µM), for inactives: at the highest dose activation, usual class: activators; note: % of control where 0% means no effect; nearly all actives have a fitted effect of over 60% in size
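NPC1 promoter–luciferase Huh7 cells; 24 h compound; luminescence.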
Rab9 prom act = activates the Rab9 promoter; Huh7 Rab9 promoter-luciferase reporter, luminescence, 24 h; Potency, µM (highest dose often 9.22 µM), without a hit: at the highest dose activation, negative = inhibition, usual class: activators; hit rate 2.8% among 320,000; AID 485297; note: % of control where 0% means no effect; nearly all actives have a fitted effect of over 60% in size
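Rab9 promoter-driven luciferase in stably transfected Huh7 cells; 1500 cells/well rested 2 h, exposed to compound in DMSO for 24 h at 37 °C, 5% CO2. Luminescence read 10 min after adding luciferase reagent at ambient temperature.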
SMN2 splice enh = SMN2 splice variant enhancement | hit rate 2.8% among 210,000 | HEK293 SMN2-luciferase splicing reporter, luminescence, 30-36 h | Potency, µM (doses to about 46.1 µM), without a hit: at the highest dose activity change, positive = activation, hits mostly activators | AID 1458; note: % of control where 0% means no effect; nearly all actives have a fitted effect of over 55% in size
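HEK293 cells carry an SMN2 minigene-luciferase reporter in which exon 7 inclusion puts luciferase in frame. Cells were seeded at 2000 cells/well, attached for 10-12 hours, then exposed to compounds for 30-36 hours at 37C before ONE-Glo luminescence.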
Luc counter = blocks Kinase-Glo luciferase, a counter-screen artifact. Kinase-Glo luciferase, ATP luminescence, 8 min. hit rate 0.28% among 200,000. Potency, µM (doses to about 38.3 µM), inactives show at the highest dose activity change, negative = inhibition, usual class: inhibitors; note: % is set by controls: 0 for no effect and ±100 for the full control effect; nearly all actives have a fitted effect of over 60% in size
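Recombinant Kinase-Glo luciferase, 10 uM ATP (linear range), luciferin; imidazole pH 7.2 / KCl / MgCl2 / Tween / BSA buffer; 8 min RT; luminescence.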
ELG1 genotox = induces genotoxicity in HEK293T cells with luciferase-tagged ELG1. HEK293T ELG1-luciferase reporter, luminescence, 16 h. Potency, µM (doses to about 46 µM), inactives show top-dose activity change, positive = activation, hits mostly activators. hit rate 1.3% among 330,000; note: % of control where 0% means no effect; nearly all actives have a fitted effect of over 60% in size
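Step 1: seed 2,000 HEK293T ELG1-luciferase cells per well. Step 2: add compound or DMSO, incubate 16 hr at 37 °C. Step 3: ONE-Glo, 30 min at room temperature, read luminescence.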
The depositor's hits bear a star; ? = inconclusive; / = no result given; [ ] = dose if it differs, or a comment. Shown are actives, neighbours in structure and some others; about 7.5% of the full set was active somewhere. Calls come from the whole dose curve; as a rule, active = well fitted curve in the direction sought with a large enough effect; inconclusive = small, poorly fitted or top-dose-only effect, or another doubt; inactive = no such curve, though single readings can be large; an effect the other way counts as inactive or inconclusive. Potency is the fitted concentration of half-maximal effect.

SMILES | FLuc modulator | NPC1 promoter act | Rab9 prom act | SMN2 splice enh | Luc counter | ELG1 genotox
O=C(Nc1ccccc1)Nc1ccc2ocnc2c1 | 11µM* | ? | 1.3µM* | ? | 11µM* | 13%
Cc1ccc(CNC(=O)CN2C(=O)C3(SCC(=O)N3c3cc(C)cc(C)c3)c3ccccc32)cc1 (stereo not given) | -8% | / | / | / | / | /
COc1ccc(/C=C/C(=O)N2CCC(c3nc4ccccc4o3)CC2)cc1 | 19µM* | / | / | / | / | /
O=C(Nc1nccs1)c1ccc(NC(=O)c2ccco2)cc1 | 17µM* | 4µM* | 2.8µM* | ? | -3% | ?
CCOC(=O)Cc1csc(NC(=O)c2csc(C)c2)n1 | ? | 11% | 0% | -8% | -1% | ?
CCOC(=O)/C(N=Nc1ccc2c(c1)OCO2)=C(\C)O | 13µM* | 4µM* | 2.5µM* | 11µM* | -10% | ?
CC(/C=N/NC(=O)Cc1cccs1)=C\c1ccco1 | ? | ? | ? | 15% | 0% | 10%
Cc1cccc(C)c1-n1ncc(C(=O)N2CCN(c3ccccc3)CC2)c1C1CCN(C(=O)OC(C)(C)C)CC1 | -1% | / | / | / | / | /
CCc1ccc(-c2cc3c(=O)n(CC(=O)NCCCN4CCC(Cc5ccccc5)CC4)nc(C)n3n2)cc1 | ? | -2% | 1% | / | / | 12%
CCOc1ccccc1NC(=O)Nc1ccc2c(c1)OCO2 | 21µM* | 26% | ? | / | / | 11%
Cn1cc(C(=O)NC2CCCCC2)c(=O)c2cc(S(=O)(=O)N3CCOCC3)ccc21 | 1% | 13% | 6% | / | / | 3%
Cc1cc(C)n2nc(C(=O)Nc3ccc4c(c3)CCC4)nc2n1 | 13µM* | ? | 3.5µM* | 11µM* | -7% | ?
CCOc1cc(-c2cc(-c3ccccc3)nc(N)c2C#N)ccc1O | -18% | -1% | -3% | ? | 4% | ?
O=c1c2c(nc3c(-c4ccc(Cl)cc4)c[nH]n13)CCCC2 | -2% | -35% | -27% | -88% | -7% | -11%
C/C(=N/NC(=O)c1cccc(N2CCCC2=O)c1)c1ccc(Br)cc1 | 15µM* | 1% | -2% | / | / | 6%
Cc1c(NCc2nc3ccccc3[nH]2)c(=O)n(-c2ccccc2)n1C | 15µM* | -6% | 4% | -7% | -7% | 2%
COc1ccc(NS(=O)(=O)c2cc(Br)cc3c2N(C(=O)C2CC2)CC3)cc1OC | -8% | / | / | / | / | /
CCOC(=O)N/N=C/C=C/c1ccccc1 | ? | ? | ? | 11µM* | -3% | ?
COc1cccc(CNC(=O)c2c3c(nc4ccccc24)C(=O)N(C2CCCCC2)C3)c1 | 3% | / | / | / | / | /
CC1CC(C)CN(CCCNC(=O)c2ccc3nc(N4CCCCC4)sc3c2)C1 (stereo not given) | -12% | 0.45µM* | ? | / | / | ?
C/C(=N\NC(=O)c1ccncc1)c1cccs1 | -18% | 18% | 7% | / | -11% | ?
O=C(NCCc1ccccc1)c1ccc(CSc2nc3ccncc3n2Cc2ccccc2)cc1 | -12% | / | / | 15% | / | /
COc1ccc(NC(=O)CC2C(=O)N(c3ccc(F)cc3)C(=O)N2Cc2ccc3c(c2)OCO3)cc1 (stereo not given) | -3% | / | / | 0% | / | /
COc1cccc(-c2cc(=O)c3cc(O)ccc3o2)c1 | / | / | / | / | -8% | /
COc1ccc(-n2nc(C(=O)NCC(=O)Nc3cc(OC)c(OC)c(OC)c3)c3ccccc3c2=O)cc1OC | -1% | -5% | -2% | / | / | -9%
SMILES | FLuc modulator | NPC1 promoter act | Rab9 prom act | SMN2 splice enh | Luc counter | ELG1 genotox
Cc1ccsc1/C=N/Nc1nc2ccccc2[nH]1 | 3.4µM* | 2.5µM* | 2.5µM* | 11µM* | -13% | ?
COc1ccc(C)cc1NC(=O)COCc1cc(-c2ccc(F)cc2)on1 | -12% | / | / | / | / | /
COc1ccc2nc(SCC(=O)N3CCNC3=O)[nH]c2c1 | 21µM* | 2.5µM* | 2µM* | ? | -12% | ?
O=C(CSc1nc2cc(Cl)ccc2s1)c1ccco1 | ? | ? | ? | 18% | 1% | 18%
O=S(=O)(c1cccc(-c2cn3cc(Cl)ccc3n2)c1)N1CCOCC1 | ? | -4% | -1% | / | -3% | -7%
Cc1ccc2nc(-c3ccc(NC(=O)Cc4ccccc4)cc3)sc2c1 | 11µM* | / | / | ? | / | /
CCC(=O)Nc1ccc(C(=O)NNC(=O)c2ccccc2)cc1 | -4% | 5% | -4% | / | -2% | 2%
CC(C)(C)n1ncc2c(=O)n(CC(=O)c3ccccc3)cnc21 | 24µM* | ? | 4.5µM* | 13µM* | -2% | 15%
Cc1occc1C(=O)Nc1ccc2c(c1)OCCO2 | 8.5µM* | 3.2µM* | 1.3µM* | ? | 7.1µM* | ?
COCCNC(=O)c1cc2oc3ccccc3c2n1C | 9.5µM* | 26% | 3.2µM* | / | -1% | ?
O=C(N/N=C/c1ccc(O)c(O)c1)N/N=C/c1ccc(O)c(O)c1 | 5.4µM* | 0% | -14% | / | / | 7%
Cc1ccc(NC(=O)CSc2nc(NS(=O)(=O)c3ccccc3)cc(=O)[nH]2)cc1 | -3% | 0% | 0% | -12% | 0% | 2%
Cc1[nH]n(C(N)=S)c(=O)c1N=Nc1cccc(C(F)(F)F)c1 | 9.5µM* | 4µM* | 19%[1.84 µM] | / | / | 5%
OC[C@H]1O[C@@H](O[C@@H]2[C@@H](CO)O[C@](O)(CO)[C@H]2O)[C@H](O)[C@@H](O)[C@H]1O | / | / | / | / | 2% | /
CCOC(CCNC(=O)c1cn(CC(C)C)c(=O)c2c1c1ccccc1n2C)OCC | -1% | 1% | 1% | / | / | -1%
Cc1cccn2cc(-c3ccc(Cl)cc3)nc12 | 0.38µM* | ? | 1.3µM* | / | / | 2.1µM*
COc1ccc(C2(c3ccc(OC)cc3)NC(=O)N(CC(=O)N(C)c3ccccc3)C2=O)cc1 | 19µM* | 3.5µM* | 2.2µM* | / | / | ?
Cc1ccccc1/C=N/Nc1ncnc2nc[nH]c12 | 15µM* | ? | ? | / | / | ?
COc1cccc(-c2cc(C(=O)N3CCc4ccccc4C3)[nH]n2)c1 | 11µM* | 26% | 22% | / | / | ?
COc1ccc(OC)c(-c2cc(C(=O)N3CCOCC3)no2)c1 | -4% | 0% | -4% | / | / | 0%
O=C(N/N=C/c1ccc([N+](=O)[O-])o1)c1cn(-c2ccccc2)nc1-c1ccc(Cl)cc1 | 2% | -7% | 3% | -9% | 0% | 7%
CC1C/C(=N/Nc2nc3ccccc3[nH]2)CC(C)(C)C1 (stereo not given) | ? | -3% | 1% | 5% | 1% | 1%
CCC(N=c1cc(-c2ccc(OC)c(OC)c2)oc2ccc(C)cc12)C(=O)O (stereo not given) | -11% | -1% | -4% | 3% | 1% | 4%
CC(=O)Nc1ccc2c(c1)CCCC2 | -14% | 3% | 7% | / | / | 3%
COc1ccc(C(=O)/C=C/c2ccc(OC3CSC3)cc2)cc1OC | ? | -3% | -5% | -90% | -17% | 6%
Cc1oc(-c2ccccc2F)nc1Cn1c(SCc2cccc(Cl)c2)nc2ccncc21 | ? | / | / | 10% | / | /
